Assay outcomes as filed in PubChem.
IDE exosite FP: displaces the probe from the exo-site of human IDE. P14735. purified IDE, FL-6b probe fluorescence polarization; active compounds read low. z-score at 20 µM. 6.3% of 17,000 active;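 active = z-score of -3 or lower, meaning strong loss of probe binding signal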;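 also: His-tagged human IDE residues 42-1019 made in E. coli with 30 nM FL-6b probe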
Target sequence (P14735 42-1019 limits assumed): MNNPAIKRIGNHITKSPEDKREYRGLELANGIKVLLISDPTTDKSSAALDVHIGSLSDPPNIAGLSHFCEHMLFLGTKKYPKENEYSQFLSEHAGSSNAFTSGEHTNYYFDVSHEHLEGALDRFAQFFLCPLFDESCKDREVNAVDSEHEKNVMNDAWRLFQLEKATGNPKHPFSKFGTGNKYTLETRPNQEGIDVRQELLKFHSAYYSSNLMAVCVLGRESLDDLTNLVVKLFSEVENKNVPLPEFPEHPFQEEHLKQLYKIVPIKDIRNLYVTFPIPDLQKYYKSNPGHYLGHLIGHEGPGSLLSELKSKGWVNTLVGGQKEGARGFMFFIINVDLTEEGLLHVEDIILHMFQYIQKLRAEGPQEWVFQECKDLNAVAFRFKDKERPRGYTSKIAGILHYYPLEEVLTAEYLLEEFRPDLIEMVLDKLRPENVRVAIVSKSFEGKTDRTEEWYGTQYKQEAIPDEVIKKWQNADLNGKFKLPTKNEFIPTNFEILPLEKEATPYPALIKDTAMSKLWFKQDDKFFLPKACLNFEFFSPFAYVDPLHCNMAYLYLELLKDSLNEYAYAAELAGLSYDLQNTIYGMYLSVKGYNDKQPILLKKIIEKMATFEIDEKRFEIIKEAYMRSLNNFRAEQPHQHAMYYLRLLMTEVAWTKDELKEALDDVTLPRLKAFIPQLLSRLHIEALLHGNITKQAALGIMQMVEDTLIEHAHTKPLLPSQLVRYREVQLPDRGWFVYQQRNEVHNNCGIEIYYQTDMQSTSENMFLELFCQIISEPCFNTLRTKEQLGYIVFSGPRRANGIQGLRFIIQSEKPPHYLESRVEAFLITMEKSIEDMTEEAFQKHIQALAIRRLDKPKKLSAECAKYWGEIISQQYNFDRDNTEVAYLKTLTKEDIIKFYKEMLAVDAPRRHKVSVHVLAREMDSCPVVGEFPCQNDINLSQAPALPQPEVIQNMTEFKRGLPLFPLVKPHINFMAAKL
Starred values were filed as active, the others as inactive. Shown is part of a subset that was picked to be rich in hits.

SMILES | IDE exosite FP
C/C=C/c1ccc([C@H]2[C@H](CO)N3C(=O)CN(S(=O)(=O)c4ccccc4)C[C@@H]23)cc1 | 0.7
CS(=O)(=O)N1CC2(C1)[C@H](c1ccccc1)[C@@H](CO)N2Cc1ccccc1 | -1.3
C[C@H]1CN([C@@H](C)CO)C(=O)c2cc(NC(=O)Nc3cccc4ccccc34)ccc2O[C@H]1CN(C)S(=O)(=O)c1cccs1 | 1.1
O=C(Cc1ccccc1)N1C[C@@H]2[C@H](c3ccccc31)[C@@H](CO)N2S(=O)(=O)c1ccccc1 | 3.2
N#C[C@H]1[C@@H](c2ccc(C#CC3(O)CCCC3)cc2)[C@H](CO)N1C(=O)C1CCC1 | -0.013
Cc1ccc(S(=O)(=O)N[C@@H]2C=C[C@@H](CC(=O)NCc3ccc(Cl)c(Cl)c3)O[C@@H]2CO)cc1 | -0.011
O=C(NC[C@H]1N[C@H](CO)[C@H]1c1ccc(-c2ccccc2F)cc1)c1ccccn1 | -4.7*
CO[C@H](CN(C)Cc1ccc(-c2ccccn2)cc1)[C@H](C)CN(C(=O)Nc1ccc(F)cc1)[C@@H](C)CO | 1.1
COc1cccc(-c2ccc([C@H]3[C@@H](CO)N(C(=O)c4ccccn4)[C@H]3C#N)cc2)c1 | -5.9*
N#C[C@H]1[C@@H](c2ccccc2-c2cccc(F)c2)[C@@H](CO)N1C(=O)NC1CCCCC1 | -0.36
COCC(=O)N1CCCCN2[C@H](C1)[C@@H](c1ccc(C#Cc3ccc(OC)cc3)cc1)[C@@H]2CO | 4.1
Cc1cccc(-c2ccc([C@@H]3[C@H](CO)N4CCCCN(S(=O)(=O)c5ccccc5F)C[C@@H]34)cc2)c1 | -22*
O=C(c1ccncc1)N1CC(=O)N2[C@H](C1)[C@@H](c1ccc(/C=C/c3ccccc3)cc1)[C@@H]2CO | -6*
C[C@@H]1CN([C@H](C)CO)C(=O)Cc2cc(NC(=O)CCC(F)(F)F)ccc2O[C@@H]1CN(C)CC1CC1 | -0.0043
CC=Cc1ccc2n(c1=O)C[C@H]1[C@H](CO)[C@@H](C(=O)NCc3ccc4c(c3)OCO4)[C@@H]2N1C(=O)COC (mixture of isomers) | -0.64
O=C(C[C@H]1CC[C@H]2[C@@H](COC[C@H](O)CN2Cc2nccs2)O1)N1CCC(Cc2ccccc2)CC1 | -2.1
O=C(c1cccnc1)N1CCCCN2[C@H](CO)[C@H](c3ccc(C#Cc4cccnc4)cc3)[C@@H]2C1 | -4.3*
COc1ccccc1C#Cc1ccc([C@H]2[C@@H](CO)N3CCCCN(CCC(F)(F)F)C[C@@H]23)cc1 | -6.9*
COc1ccc(-c2ccc([C@@H]3[C@H](CO)N4C(=O)CNC[C@@H]34)cc2)cc1 | -0.34
CC(=O)N1CC(=O)N2[C@@H](CO)[C@H](c3ccc(C#Cc4cccnc4)cc3)[C@@H]2C1 | 1.7
O=C(c1ccccn1)N1CC(=O)N2[C@H](C1)[C@@H](c1ccc(C#CCc3ccccc3)cc1)[C@@H]2CO | 0.38
N#C[C@@H]1[C@@H](c2ccccc2C2=CCCCC2)[C@H](CO)N1C(=O)c1cccc(F)c1 | 2.5
O=C(Nc1cccc(F)c1)N1CC(=O)N2[C@H](C1)[C@@H](c1ccc(C#Cc3cccnc3)cc1)[C@@H]2CO | -0.086
O=C(c1ccncc1)N1CCCCN2[C@H](CO)[C@@H](c3ccc(-c4ccccc4)cc3)[C@@H]2C1 | 0.82
N#C[C@@H]1[C@H](c2ccc(C3=CCCC3)cc2)[C@@H](CO)N1C(=O)c1ccccn1 | 0.084
SMILES | IDE exosite FP
Cc1ccccc1-c1ccc([C@@H]2[C@@H](CO)N3C(=O)CN(C(=O)Nc4cccc(F)c4)C[C@H]23)cc1 | -2.1
COCC#Cc1ccc([C@H]2[C@H]3CN(C(=O)COC)CCCCN3[C@H]2CO)cc1 | 2.4
O=C(Nc1ccc(F)cc1)N1CC(=O)N2[C@H](CO)[C@H](c3ccc(-c4ccc(F)cc4)cc3)[C@@H]2C1 | 0.3
COC(=O)c1ccc(CN2CC(=O)N3[C@@H](CO)[C@H](c4ccc(-c5ccc(OC)cc5)cc4)[C@@H]3C2)cc1 | 4.5
C/C=C/c1ccc([C@H]2[C@@H](CO)N(Cc3cncnc3)C23CN(C(=O)COC)C3)cc1 | -0.12
Cc1ccccc1-c1ccc([C@@H]2[C@@H](CO)N3CCCCN(S(=O)(=O)c4ccc(F)cc4)C[C@H]23)cc1 | 2.4
O=C(Cc1cccnc1)N1CC(=O)N2[C@H](CO)[C@H](c3ccc(C#CC4CC4)cc3)[C@H]2C1 | -1.9
COc1ccc2c3c(n(C)c2c1)[C@@H](CO)N(Cc1cc(F)ccc1F)CC31CN(C(=O)C2CC2)C1 | 0.68
CN1CCN(C(=O)C[C@@H]2CC[C@@H]3[C@H](COC[C@H](O)CN3C(=O)Nc3ccc4c(c3)OCO4)O2)CC1 | 1.2
N#C[C@H]1[C@H](c2ccc(C#CC3CCCCC3)cc2)[C@@H](CO)N1C(=O)c1cccc(F)c1 | 1.8
CCCNC(=O)N(C)C[C@H]1Oc2ncc(C#CC3CCCCC3)cc2C(=O)N([C@H](C)CO)C[C@H]1C | 0.12
CCCN1C[C@H](C)[C@H](OC)CN(C)C(=O)c2cc(NC(=O)Nc3cccc(F)c3)ccc2OC[C@@H]1C | 1.9
COc1ccc(-c2ccc([C@@H]3[C@@H](CO)N4C(=O)CN(C(=O)C5CCC5)C[C@@H]34)cc2)cc1 | 2.3
O=C(Nc1ccccc1F)N1CC(=O)N2[C@H](C1)[C@H](c1ccc(C#Cc3ccccc3)cc1)[C@@H]2CO | -4.1*
COc1cccc(C#Cc2ccc([C@H]3[C@H](CO)N4C(=O)CN(C(=O)C5CC5)C[C@@H]34)cc2)c1 | -4.6*
CCC(=O)N1[C@@H](CO)[C@@H](c2ccc(-c3cccc(F)c3)cc2)[C@@H]1CNC(C)=O | 4.6
N#C[C@@H]1[C@H](c2ccccc2-c2cccc(F)c2)[C@H](CO)N1C(=O)Nc1cc(F)ccc1F | 0.55
Cc1ccc(-c2ccc([C@@H]3[C@@H](CO)N4C(=O)CN(C(=O)CN5CCOCC5)C[C@H]34)cc2)cc1 | -2.3
CN1C(=O)c2cc(NS(C)(=O)=O)ccc2OC[C@H]2O[C@@H](CC(=O)NCc3ccccc3)CC[C@@H]21 | 0.18
COc1ccccc1-c1ccccc1[C@H]1[C@@H](C#N)N(C(=O)C2CC2)[C@@H]1CO | 2.2
CO[C@@H]1CC[C@H]2CCOc3ccc(C#N)cc3C(=O)N(C)[C@H](C)C(=O)N(C)C[C@@H]1O2 | 0.37
CCN(C[C@@H]1[C@@H](c2ccc(-c3ccccc3F)cc2)[C@@H](CO)N1C(C)=O)C(C)=O | -2.1
CCCNC(=O)N1CCC2(CC1)CN(Cc1cccc(OC)c1)[C@H](CO)c1[nH]c3cc(OC)ccc3c12 | -4.6*
O=C(CC1CC1)N1CC(=O)N2[C@H](CO)[C@H](c3ccc(/C=C/c4ccccc4)cc3)[C@@H]2C1 | -1.5
COC(=O)c1ccc(CN2CC(=O)N3[C@H](CO)[C@@H](c4ccc(Br)cc4)[C@@H]3C2)cc1 | -3.5*
C[C@@H](NC(=O)C[C@@H]1C=C[C@@H](NC(=O)c2cccnc2)[C@@H](CO)O1)c1ccccc1 | 0.34
O=C(c1cnccn1)N1CC(=O)N2[C@H](C1)[C@@H](c1ccc(/C=C/c3ccccc3)cc1)[C@@H]2CO | -1.7
CC(C)(O)C#Cc1ccc([C@H]2[C@H](CO)N3CCCCN(C(=O)c4cccnc4)C[C@@H]23)cc1 | 3.7
Cc1ccc(-c2ccc([C@@H]3[C@@H](CO)N4C(=O)CN(C(=O)c5cccnc5)C[C@@H]34)cc2)cc1 | -3.6*
COc1cccc(-c2ccc(C3[C@H]4CNC[C@@H]3N4CC3CCOCC3)cc2)c1 (stereo not given in full) | 2.9
